The text below walks through data of PubChem BioAssay.

Inconclusive results are not listed. Calls of active or inactive are those of the source.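 Rule for the calls, unless noted: active = differentiation response of at least 50%, scaled between solvent and reference control, from cells with both markers; inactive = the rest.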

Assay [1] is described as follows: yeast TOR pathway RPL19A-GFP modulators, primary screen, cell-based, S. cerevisiae, multiplex flow cytometry (AID 1862; in the data active = percent of DMSO control GFP below about 86%;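 note: lower values mimic rapamycin by blocking the RPL19A rise seen in DMSO cells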). Particulars: S. cerevisiae RPL19A-GFP strain, flow cytometry fluorescence, 3 h; at 10 µM; stronger effect = lower value. (Flow cytometry measures light scatter and fluorescence of single cells or particles in a stream.)
A short description of assay [2]: modulators of MEP2-GFP levels in yeast, primary screen, S. cerevisiae, multiplex flow cytometry (AID 1867;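 active = GFP response, as percent of the DMSO control, above the screen-wide mean plus 3 SD, about 139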;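 note: median GFP channel fluorescence of barcode-gated MEP2-GFP cells measured by flow cytometry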). Particulars: S. cerevisiae MEP2-GFP strain, 3 h, at 10 µM, stronger effect = higher value, 100% means same as DMSO wells.
Assay [3] is described as follows: modulators of CIT2-GFP expression in yeast, primary screen, S. cerevisiae, GFP fusion, multiplex flow cytometry (AID 1870;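 active = percent response above a set limit, the screen-wide mean plus 3 SD, cut at about 130% in these data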;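 note: barcoded CIT2-GFP strain pooled with four other GFP strains with rapamycin as positive control; median GFP fluorescence per well over plate mean of DMSO wells so 100% = DMSO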). Particulars: 3 h, at 10 µM, stronger effect = higher value.
Assay [4] in a line: modulators of LAP4-GFP expression in yeast, primary screen, S. cerevisiae, multiplex flow cytometry (AID 1873;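 active = GFP signal, as percent of the solvent control, above the screen mean plus 3 SD, about 149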). The following applies: 3 h, at 10 µM, stronger effect = higher value.
A short description of assay [5]: modulators of AGP1-GFP expression in yeast TOR pathway, primary screen, cell-based, multiplex flow cytometry, S. cerevisiae (AID 1887;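 active = GFP signal above the screen-wide mean plus 3 SD, that is over about 124.5% of the solvent control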;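 note: AGP1-GFP fusion strain of S. cerevisiae within a five-strain barcoded multiplex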). Particulars: 3 h, at 10 µM, stronger effect = higher value.
The nature of assay [6]: inhibitors of CD8+ T cell-vesicle binding, pilot screen, LFA-1/ICAM-1 modulator project, MLPCN validation set, flow cytometry (AID 2523;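 active = response below a set limit, under 55% cells CD8-positive and vesicle-bound, and CD8 cells' 90th-percentile brightness under 279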;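 for vesicle binding response: mean PE anti-B7-1 fluorescence of CD8+ cells relative to row control; 100% = QL9-loaded vesicles with DMSO vehicle in the same plate row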). Particulars: 2C mouse CD8+ T cells, at 7 µM, stronger effect = lower value; double positive events: measured here: CD8+/vesicle+ event percentage.
Assay [7] concerns the target Integrin beta-1 (Homo sapiens) + Integrin alpha-4 (Homo sapiens) (UniProt P13612+P05556). As to the kind of experiment: inhibition of HUTS-21 binding to VLA-4, pilot screen, VLA-4 allosteric modulator project, U937 cells, HUTS-21 mAb, flow cytometry, validation set (AID 2674;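 active = inhibition above 50%, about 3 SD of the validation set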;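 note: antibody binding induced by the VLA-4 ligand LDV present at three times its Kd; 0% = LDV ligand with antibody and no compound and 100% = antibody without LDV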). Particulars: HUTS-21 LIBS mAb binding, at 6.7 µM, stronger effect = higher value, binding induced by LDV ligand.

Assay [8] is described as follows: superoxide lowering in aged yeast cells, pilot screen, validation compound set (AID 2706;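 active = superoxide response below 65% of plate, a cut near 3 SD across the whole screen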;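 note: yeast exposed to compound for one week at 30 degrees C before staining; 100% = mean of all compound wells on the same plate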). Particulars: S. cerevisiae aging, superoxide DHE fluorescence; at 10 µM; stronger effect = lower value.
Assay [9] deals with Beta-adrenergic receptor kinase 1 (Homo sapiens) (UniProt P25098). The assay can be described thus: GRK2 binders displacing RNA aptamer, biochemical, validation, human GRK2, bead flow cytometry (AID 488806;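 active = aptamer binding inhibition above 30%, about 3 SD of noise from non-fluorescent compounds; inactive = inhibition at or below 30%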). Particulars: bead-bound GRK2, FAM-aptamer displacement, at 10 µM, stronger effect = higher value.
The target in assay [10] is Beta-2 adrenergic receptor (Homo sapiens) (UniProt P07550). The assay can be described thus: beta2AR agonists driving receptor internalization, pilot screen, cell-based, FAP fluorogen, flow cytometry, validation set (AID 504459;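 active = percent response above 42, roughly 3 SD of non-fluorescent test compounds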;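 note: agonist-driven loss of surface beta2AR via internalization measured by FAP dye flow cytometry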). Particulars: Am2.2-beta2AR cells, FAP surface receptor flow cytometry; at 10 µM; stronger effect = higher value.
For assay [11], the target named is AP-2 complex subunit beta (Homo sapiens) (UniProt P63010). As to the kind of experiment: inhibitors of arrestin peptide binding to AP2, pilot screen, biochemical, validation set, GST-AP2 beads, flow cytometry (AID 504541;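 active = inhibition above 54%, about 3 SD of non-fluorescent compounds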;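 note: AP2 carries R879A mutation and is captured from E. coli lysate; bead-bound FITC arrestin peptide fluorescence measuring arrestin peptide binding to AP2; 0% = DMSO wells and 100% = excess unlabeled arrestin peptide control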). Particulars: FITC arrestin peptide, at 10 µM, stronger effect = higher value, AP2 beta2 appendage fragment, R879A mutant.
Assay [12] is described as follows: yeast V-ATPase proton transport modulators, S. cerevisiae, pHLuorin, HTS validation (AID 504600; in the data active = response above about 15%;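 note: plate controls were DMSO for no effect and reference compound for full effect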). Particulars: S. cerevisiae pHLuorin cytosolic pH, at 10 µM, stronger effect = higher value.
Assay [13] relates to anti-desmoglein-3 scFv antibody binding to human DSG3. The assay can be described thus: inhibitors of anti-DSG3 scFv binding to DSG3, pilot screen, biochemical, validation compound set, bead-based, flow cytometry (AID 588368;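 active = binding below the plate cutoff, the plate median minus 3 SD, with a reading above zero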;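 note: signal is the median channel fluorescence of bead-bound GFP antibody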). Particulars: Protein G beads, DSG3-Fc, scFv-GFP binding, at 10 µM, stronger effect = lower value.
Assay [14] in a line: inhibitors of fungal efflux pumps CDR1, CDR2, MDR1, pilot screen, validation compound set, multiplex, phenotypic (AID 588506;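 active = efflux inhibition above 0.42, the validation set average plus 4 SD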;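 note: Nile Red retained in cells so higher fluorescence means more efflux inhibition; 0 = negative control wells and 1 = enniatin B 25 µM full block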). The following applies: S. cerevisiae pump-expressing triplex, Nile Red efflux flow cytometry; at 10 µM; stronger effect = higher value; the pumps come from Candida albicans.
Assay [15] can be described thus: promoters of myeloid differentiation in arrested cells, primary screen, cell-based, GFP/MAC1 double positive, flow cytometry, validation set (AID 588685).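 Note: compound exposure lasts four days before antibody staining and flow analysis; 0% = DMSO wells and 100% = 5 µM fulvestrant positive control.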 Particulars: ER-HoxA9 marrow cells, stronger effect = higher value, normalized: vehicle 0, fulvestrant 100.
Assay [16] deals with ATP-binding cassette sub-family B member 6 (Homo sapiens) (UniProt Q9NP58). As to the kind of experiment: ABCB6 transporter inhibitors, pilot screen, K562-ABCB6 cells, flow cytometry, validation set (AID 588550;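 active = inhibition above the screen-wide mean plus 3 SD, about 51%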;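 note: 0% = DMSO wells and 100% = benzethonium chloride 70 µM positive control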). The following applies: K562-ABCB6 porphyrin accumulation, 1 h, at 10 µM, stronger effect = higher value.
Sequence of ATP-binding cassette sub-family B member 6 (Homo sapiens) (Q9NP58 whole entry, looked up): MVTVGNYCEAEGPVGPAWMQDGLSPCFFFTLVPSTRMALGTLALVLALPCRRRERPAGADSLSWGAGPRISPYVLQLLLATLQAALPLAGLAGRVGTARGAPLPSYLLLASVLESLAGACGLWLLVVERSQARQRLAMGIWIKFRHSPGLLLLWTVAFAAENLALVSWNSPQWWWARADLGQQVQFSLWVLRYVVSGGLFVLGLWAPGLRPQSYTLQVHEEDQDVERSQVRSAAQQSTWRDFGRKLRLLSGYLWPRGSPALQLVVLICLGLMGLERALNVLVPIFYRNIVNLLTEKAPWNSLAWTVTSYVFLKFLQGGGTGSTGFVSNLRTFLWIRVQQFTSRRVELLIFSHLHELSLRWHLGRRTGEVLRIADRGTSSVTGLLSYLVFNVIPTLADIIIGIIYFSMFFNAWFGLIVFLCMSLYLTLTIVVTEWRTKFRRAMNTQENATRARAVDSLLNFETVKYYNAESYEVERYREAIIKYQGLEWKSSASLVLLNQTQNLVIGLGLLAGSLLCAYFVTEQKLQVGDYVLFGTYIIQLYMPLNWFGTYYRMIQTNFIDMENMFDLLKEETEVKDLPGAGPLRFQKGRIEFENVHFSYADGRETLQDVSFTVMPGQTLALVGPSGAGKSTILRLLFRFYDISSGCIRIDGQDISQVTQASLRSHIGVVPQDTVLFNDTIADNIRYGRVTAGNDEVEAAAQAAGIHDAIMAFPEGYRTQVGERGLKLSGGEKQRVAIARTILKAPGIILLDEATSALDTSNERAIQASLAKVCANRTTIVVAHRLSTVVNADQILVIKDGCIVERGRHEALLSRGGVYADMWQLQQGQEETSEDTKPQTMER

Sequence of Beta-2 adrenergic receptor (Homo sapiens) (P07550 whole entry, looked up): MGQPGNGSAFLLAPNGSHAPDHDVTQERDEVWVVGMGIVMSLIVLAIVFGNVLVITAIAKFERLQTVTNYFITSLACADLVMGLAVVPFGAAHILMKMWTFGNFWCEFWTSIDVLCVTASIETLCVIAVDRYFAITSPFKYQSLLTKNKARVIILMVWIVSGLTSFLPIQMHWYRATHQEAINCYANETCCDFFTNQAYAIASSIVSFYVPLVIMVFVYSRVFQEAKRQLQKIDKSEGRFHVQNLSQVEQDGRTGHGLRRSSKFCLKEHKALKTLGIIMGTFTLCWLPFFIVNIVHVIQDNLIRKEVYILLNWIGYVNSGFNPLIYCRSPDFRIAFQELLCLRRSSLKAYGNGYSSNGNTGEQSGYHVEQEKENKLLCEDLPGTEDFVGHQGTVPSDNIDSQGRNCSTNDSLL
Sequence of AP-2 complex subunit beta (Homo sapiens) (P63010 whole entry, looked up, the tested form may be a part, one chain of several): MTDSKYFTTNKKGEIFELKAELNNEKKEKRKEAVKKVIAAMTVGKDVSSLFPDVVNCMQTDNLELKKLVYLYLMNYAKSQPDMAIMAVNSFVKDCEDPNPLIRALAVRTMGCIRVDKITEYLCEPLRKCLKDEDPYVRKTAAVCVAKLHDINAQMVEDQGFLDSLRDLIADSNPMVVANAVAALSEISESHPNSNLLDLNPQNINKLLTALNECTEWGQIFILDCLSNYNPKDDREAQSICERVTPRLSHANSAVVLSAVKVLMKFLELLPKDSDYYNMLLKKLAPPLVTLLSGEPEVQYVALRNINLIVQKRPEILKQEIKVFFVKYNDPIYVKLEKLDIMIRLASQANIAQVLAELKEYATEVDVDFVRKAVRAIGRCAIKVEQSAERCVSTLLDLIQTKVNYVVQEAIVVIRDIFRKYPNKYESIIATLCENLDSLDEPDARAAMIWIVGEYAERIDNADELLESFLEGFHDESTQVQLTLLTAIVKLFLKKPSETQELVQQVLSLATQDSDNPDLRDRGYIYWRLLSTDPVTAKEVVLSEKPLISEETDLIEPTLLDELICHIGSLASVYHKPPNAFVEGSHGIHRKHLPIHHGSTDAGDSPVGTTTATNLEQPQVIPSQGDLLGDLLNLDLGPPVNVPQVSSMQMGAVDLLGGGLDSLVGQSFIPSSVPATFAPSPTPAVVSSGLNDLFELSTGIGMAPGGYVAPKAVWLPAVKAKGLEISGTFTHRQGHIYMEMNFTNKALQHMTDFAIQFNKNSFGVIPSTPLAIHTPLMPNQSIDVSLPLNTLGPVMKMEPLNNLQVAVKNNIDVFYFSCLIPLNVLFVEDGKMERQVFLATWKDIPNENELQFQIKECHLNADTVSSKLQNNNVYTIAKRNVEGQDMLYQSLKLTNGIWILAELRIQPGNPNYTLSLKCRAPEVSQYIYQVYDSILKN
Sequence of Integrin beta-1 (Homo sapiens) + Integrin alpha-4 (Homo sapiens) (P05556 whole entry, looked up): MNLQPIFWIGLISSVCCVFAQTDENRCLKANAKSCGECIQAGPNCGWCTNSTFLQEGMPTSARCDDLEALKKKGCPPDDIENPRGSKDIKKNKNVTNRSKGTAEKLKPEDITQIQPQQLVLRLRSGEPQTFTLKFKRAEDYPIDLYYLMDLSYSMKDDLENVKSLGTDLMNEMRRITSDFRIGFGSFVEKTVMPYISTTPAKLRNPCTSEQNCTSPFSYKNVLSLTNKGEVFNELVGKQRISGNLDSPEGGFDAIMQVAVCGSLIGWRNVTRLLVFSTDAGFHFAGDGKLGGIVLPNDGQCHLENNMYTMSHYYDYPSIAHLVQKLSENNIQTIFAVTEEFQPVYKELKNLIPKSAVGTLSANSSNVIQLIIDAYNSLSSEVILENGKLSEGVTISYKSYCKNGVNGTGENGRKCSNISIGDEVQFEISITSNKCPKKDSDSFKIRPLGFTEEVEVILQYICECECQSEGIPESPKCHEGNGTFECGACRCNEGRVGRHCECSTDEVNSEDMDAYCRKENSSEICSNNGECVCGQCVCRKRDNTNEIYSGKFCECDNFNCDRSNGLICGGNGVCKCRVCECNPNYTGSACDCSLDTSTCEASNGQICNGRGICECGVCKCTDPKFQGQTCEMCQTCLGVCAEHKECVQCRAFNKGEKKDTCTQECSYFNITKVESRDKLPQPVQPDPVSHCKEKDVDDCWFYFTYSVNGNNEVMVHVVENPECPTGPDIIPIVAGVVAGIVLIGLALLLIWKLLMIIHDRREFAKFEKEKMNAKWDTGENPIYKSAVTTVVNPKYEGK
Sequence of Integrin beta-1 (Homo sapiens) + Integrin alpha-4 (Homo sapiens) (P13612 whole entry, looked up): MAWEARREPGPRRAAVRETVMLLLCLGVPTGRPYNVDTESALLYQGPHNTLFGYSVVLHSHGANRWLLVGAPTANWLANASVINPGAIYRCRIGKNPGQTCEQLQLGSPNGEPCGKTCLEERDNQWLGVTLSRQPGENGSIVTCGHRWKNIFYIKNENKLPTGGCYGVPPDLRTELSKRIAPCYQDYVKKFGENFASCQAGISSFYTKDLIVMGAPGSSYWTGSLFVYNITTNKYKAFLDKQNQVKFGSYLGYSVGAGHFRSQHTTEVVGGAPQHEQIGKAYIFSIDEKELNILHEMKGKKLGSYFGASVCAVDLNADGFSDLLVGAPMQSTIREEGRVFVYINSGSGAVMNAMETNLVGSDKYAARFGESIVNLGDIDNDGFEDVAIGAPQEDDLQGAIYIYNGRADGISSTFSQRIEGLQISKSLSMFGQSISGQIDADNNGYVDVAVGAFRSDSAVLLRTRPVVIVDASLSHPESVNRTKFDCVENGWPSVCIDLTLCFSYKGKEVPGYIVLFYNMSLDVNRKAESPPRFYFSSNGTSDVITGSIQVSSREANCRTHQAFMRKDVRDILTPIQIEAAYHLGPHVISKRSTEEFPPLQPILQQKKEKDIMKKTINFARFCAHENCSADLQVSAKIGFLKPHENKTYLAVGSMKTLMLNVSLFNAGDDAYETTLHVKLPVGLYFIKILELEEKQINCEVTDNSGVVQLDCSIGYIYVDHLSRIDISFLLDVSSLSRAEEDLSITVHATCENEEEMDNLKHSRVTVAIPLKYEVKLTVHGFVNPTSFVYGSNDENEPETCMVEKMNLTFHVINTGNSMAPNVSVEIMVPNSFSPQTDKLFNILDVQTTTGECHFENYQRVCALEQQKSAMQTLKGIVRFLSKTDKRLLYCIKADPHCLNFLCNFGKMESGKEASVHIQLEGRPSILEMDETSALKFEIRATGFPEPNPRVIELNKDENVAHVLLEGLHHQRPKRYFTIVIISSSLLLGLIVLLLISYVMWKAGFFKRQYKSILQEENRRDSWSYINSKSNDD
Sequence of Beta-adrenergic receptor kinase 1 (Homo sapiens) (P25098 whole entry, looked up): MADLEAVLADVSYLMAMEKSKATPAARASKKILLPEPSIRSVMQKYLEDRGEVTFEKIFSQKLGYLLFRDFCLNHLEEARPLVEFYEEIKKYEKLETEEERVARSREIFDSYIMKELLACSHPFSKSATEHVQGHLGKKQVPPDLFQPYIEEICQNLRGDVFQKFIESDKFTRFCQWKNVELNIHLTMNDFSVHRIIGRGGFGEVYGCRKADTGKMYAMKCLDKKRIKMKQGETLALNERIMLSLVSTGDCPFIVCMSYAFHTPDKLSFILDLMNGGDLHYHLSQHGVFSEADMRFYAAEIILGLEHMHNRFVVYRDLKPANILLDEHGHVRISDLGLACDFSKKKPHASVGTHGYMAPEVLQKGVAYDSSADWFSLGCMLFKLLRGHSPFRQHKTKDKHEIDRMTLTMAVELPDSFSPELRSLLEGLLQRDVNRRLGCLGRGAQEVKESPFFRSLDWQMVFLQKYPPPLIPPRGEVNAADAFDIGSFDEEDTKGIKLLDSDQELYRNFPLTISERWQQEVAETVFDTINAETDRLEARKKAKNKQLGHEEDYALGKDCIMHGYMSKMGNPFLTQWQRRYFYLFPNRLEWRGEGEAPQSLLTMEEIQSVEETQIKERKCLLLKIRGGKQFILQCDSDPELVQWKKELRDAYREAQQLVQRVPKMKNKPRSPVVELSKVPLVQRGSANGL

In general, inhibition refers to the relative decrease from the control value, in per cent. Take `CCOCC(=O)Nc1ccccc1C(=O)N1CCOCC1`: the percent of DMSO control GFP in assay [1] was 97% (inactive). Moreover, the GFP response vs DMSO is 130% (inactive) in [2] and 88.6% (inactive) in assay [4]. Besides, in [3], the percent response of DMSO control was 114% (inactive). Besides, the GFP response, % of DMSO in assay [5] was 87.7% (inactive). This molecule also showed a double positive events in assay [6] of 67.2%. In assay [6], the vesicle binding response is 182% (inactive). Besides, the results for the inhibition in assay [7] and in [11] were -2.27% (inactive) and 14.3% (inactive), respectively. For the same molecule, in assay [8], the superoxide response (% of plate) is 96.8% (inactive). Also, the aptamer binding inhibition in assay [9] was 6% (inactive). Moreover, the response was 2.34% (inactive) in assay [10] and -3.44% (inactive) in assay [12]. The binding (% of control) in assay [13] was 100% (inactive). Further, the efflux inhibition (fraction of control) in assay [14] was 0.23 (inactive). The differentiation response in assay [15] was 0% (inactive).

As for `C[C@@H]1CCC[C@H](C)N1NC(=O)c1ccc(Cl)c(S(N)(=O)=O)c1`, in assay [1], the percent of DMSO control GFP is 105% (inactive). Besides, the values for the GFP response vs DMSO in assay [2] and in assay [4] were 106% (inactive) and 110% (inactive), respectively. Moreover, the percent response of DMSO control in assay [3] is 107% (inactive). Also, in [5], the GFP response, % of DMSO was 113% (inactive). The same molecule had a double positive events in assay [6] of 61.3%. Also, in [6], the vesicle binding response is 165% (inactive). Further, the inhibition in [7] was 4.27% (inactive); in assay [11], 2.8% (inactive); in [16], -5% (inactive). The superoxide response (% of plate) in assay [8] was 91.8% (inactive). In [9], the aptamer binding inhibition was -2% (inactive). For the same molecule, the values for the response in assay [10] and in assay [12] were 6.03% (inactive) and 1.78% (inactive), respectively. For the same molecule, in assay [13], the binding (% of control) is 105% (inactive). Also, in [14], the efflux inhibition (fraction of control) was 0.5 (active). The differentiation response in assay [15] is -8.96% (inactive).

`O=C(Oc1ccc2c3c(c(=O)oc2c1)CCCC3)c1ccco1`: in assay [1], the percent of DMSO control GFP is 101% (inactive). Besides, the results for the GFP response vs DMSO in assay [2] and in [4] were 101% (inactive) and 102% (inactive), respectively. Also, the percent response of DMSO control in assay [3] was 96% (inactive). For the same molecule, the GFP response, % of DMSO in [5] is 85% (inactive). The double positive events in assay [6] was 62.5%. Moreover, in assay [6], the vesicle binding response was 126% (inactive). Also, the inhibition in assay [7] is -6.04% (inactive); in assay [11], 11.5% (inactive); in [16] it was 6% (inactive). Also, the superoxide response (% of plate) in [8] was 99.3% (inactive). The aptamer binding inhibition in assay [9] was 5% (inactive). In addition, the results for the response in assay [10] and in assay [12] were 5.57% (inactive) and 0.75% (inactive), respectively. The binding (% of control) in assay [13] was 96.5% (inactive). Further, the efflux inhibition (fraction of control) in [14] is 0.62 (active). Also, in assay [15], the differentiation response was -5.68% (inactive).

Take `COCCOC(=O)C1=C(C)NC(C)=C(C(=O)OC(C)C)C1c1cccc([N+](=O)[O-])c1` (configuration not stated): the percent of DMSO control GFP in [1] was 102% (inactive). For the same molecule, the GFP response vs DMSO in assay [2] is 105% (inactive); in assay [4], 94.7% (inactive). Further, the percent response of DMSO control in [3] was 111% (inactive). Further, the GFP response, % of DMSO in [5] was 99.4% (inactive). The same molecule gave a double positive events in [6] of 58.9%. Besides, the vesicle binding response in assay [6] is 182% (inactive). For the same molecule, the inhibition in assay [7] was 4.73% (inactive); in assay [11], -3.69% (inactive); in [16] it was -4% (inactive). In addition, in [8], the superoxide response (% of plate) is 106% (inactive). Moreover, the aptamer binding inhibition in assay [9] was -1% (inactive). The response in [10] was -6.98% (inactive); in assay [12], 8.68% (inactive). Moreover, the binding (% of control) in assay [13] was 97.4% (inactive). Also, the efflux inhibition (fraction of control) in [14] is -0.17 (inactive). The differentiation response in [15] was -10.5% (inactive).
